Most compounds without a hit are left out; they make up all but 3.8% or so of the library.
Y pestis TopoI: Yersinia pestis topoisomerase I inhibitors, primary screen, biochemical, cleavage product accumulation, plate reader, single point | Y. pestis Topo-I cleavage product accumulation | activity, % at 10 µM | actives 0.064% (n = 360,000); in the data active = activity above about 50%, passing the limit was not always enough
GDH-TPI counter-1: GDH-TPI coupling enzyme inhibitors, primary screen, artefact control for M. tuberculosis FBA inhibitor project, biochemical, absorbance, full deck; AID 588335, 2011; actives 1.2% (n = 360,000); inhibition, % at 4.8 µM; GDH-TPI coupled enzyme counterscreen, NADH absorbance; in the data active = inhibition above about 30%;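 note: 0% = DMSO wells and 100% = wells lacking the enzyme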
PrP UTR inh: inhibition of PrP 5' UTR reporter expression; actives 0.35% (n = 340,000); AID 488862, 2010; inhibition, % (no concentration beside the values); cell-based PrP 5' UTR mRNA reporter, plate reader; in the data active = inhibition above about 52%; note: 0 = median of the neutral control wells
Mtb FBA inh: Mtb FBA enzyme inhibitors, primary screen, biochemical, fluorescence, strain H37Rv; purified M. tuberculosis FBA, fluorescence read-out; inhibition, % at 1 µM; Fructose-bisphosphate aldolase (Mycobacterium tuberculosis (strain ATCC 25618 / H37Rv)), …; actives 2.3% (n = 360,000);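 note: 0% = vehicle and 100% = reference inhibitor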
Mtb hypoxia rep: PubChem AID 1159583. actives 0.1% (n = 300,000). M. tuberculosis hypoxia-regulated fluorescent reporter, fluorescence. fluorescence inhibition, % (concentration not given with the values); in the data active = fluorescence inhibition mostly above about 23%, no sharp cut-off; inactive = mostly below about 17%
PrPC TRFRET: inhibitors of human cell surface prion protein PrPC, primary screen, cell-based, TR-FRET | AID 720596, 2013 | inhibition, % at 13.8 µM | TR-FRET read-out | actives 0.43% (n = 370,000) | Major prion protein (Homo sapiens), P04156; in the data active = inhibition above about 24%; note: 0% = median of the test wells and 100% = reference compound wells
Mtb FBA inh conf: M. tuberculosis aldolase blockers, biochemical, fluorescence, strain H37Rv, confirmation. shares compounds with Mtb FBA inh. purified M. tuberculosis FBA, fluorescence read-out. inhibition, % at 1 µM. actives 78% (n = 5,600);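 note: 0% = vehicle wells and 100% = reference inhibitor wells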
GDH-TPI counter-2: GDH-TPI coupling enzyme inhibitors, artefact control for M. tuberculosis FBA inhibitor project, biochemical, fluorescence, high throughput. shares compounds with Mtb FBA inh. GDH-TPI coupled enzyme counterscreen. inhibition, % at 1 µM. actives 81% (n = 5,600). AID 652141, 2013; in the data active = inhibition above about 10%
PrPC confirm: confirmation of inhibitors of cell surface human prion protein, confirmation, cell-based, TR-FRET; shares compounds with PrPC TRFRET; cell surface PrPC level; inhibition, % at 13.8 µM; actives 65% (n = 1,500); in the data active = inhibition above about 25%
LD9 cytotox: cytotoxicity in LD9 cells, cytotoxicity control for cell surface PrPc inhibitor project, cell-based, luminescence, high throughput; inhibition, % at 13.8 µM; shares compounds with PrPC TRFRET; actives 29% (n = 1,500); luminescence viability; in the data active = inhibition above about 9.5%
* hit, by the source's call; . = no result given; + = active, no number. Cut-off read from the data, not from the text of the source, unless noted: active = inhibition above about 27%; inactive = the rest.

SMILES	Y pestis TopoI	GDH-TPI counter-1	PrP UTR inh	Mtb FBA inh	Mtb hypoxia rep	PrPC TRFRET	Mtb FBA inh conf	GDH-TPI counter-2	others
CCOc1ccccc1/C=C/c1nc2ccccc2[nH]c1=O	-6	28	-8	43*	.	-12	0	0
Cc1cc(OCC(=O)N2CCC(C(=O)O)CC2)c2c(C)c(C)c(=O)oc2c1	-1	9	-17	87*	.	-4	-5	-6
C#CCOCCOCCOCCNc1nc(N2CCN(C(=O)C(C(C)O)n3cc(CCCCN)nn3)CC2)nc(N2CCN(C(=O)C(C(C)CC)n3cc(CCCCN)nn3)CC2)n1 (stereo unspecified)	.	.	.	.	8	.	.	.
O=C(O)c1cc(-c2ccncc2)nc2ccc(F)cc12	.	.	.	.	10	.	.	.
O=C(CCN1C(=O)c2cccc3cccc(c23)C1=O)NC1CCS(=O)(=O)C1 (stereo unspecified)	-5	30	1	39*	3	-27	+	+
O=S1(=O)CCOCC(Cc2ccccc2)N1Cc1cccc(Cl)c1 (stereo unspecified)	.	.	.	.	1	.	.	.
CCC(NC(=O)OC(C)(C)C)C(=O)Oc1ccc2c3c(c(=O)oc2c1)CCC3 (stereo unspecified)	6	6	-12	.	-3	-6	.	.
COc1ccccc1C1C(c2ccc(F)cc2)=NN(c2ccccc2)C1C(=O)N1CCOC1=O (stereo unspecified)	.	.	.	.	0	.	.	.
Cc1nccc2c1[nH]c1ccccc12	2	3	-9	94*	2	6	4	-4
CCOC(=O)c1sc(NC(=O)Cc2c(F)cccc2Cl)nc1C	9	0	-21	-2	2	5	.	.
CCOC(=O)COc1c(-c2ccc(OC)cc2)oc2ccccc2c1=O	34	43*	-11	68*	.	-1	+	+
COCCCNC(=S)NCCCNc1nc2cc3c(cc2cc1C#N)OCO3	-10	12	14	72*	-5	3	15	6
O=C(Nc1ccc(-c2nc3cccnc3s2)cc1)c1ccc(Br)o1	-4	19	-19	13	-6	3	.	.
COC(=O)C1CCN(C(=O)c2cc(-c3ccc(Cl)s3)nc3ccccc23)CC1	24	15	-1	68*	4	36*	147*	139*	PrPC confirm=33*;LD9 cytotox=27*
CC1CCN(C(=O)COC(=O)c2cc(Cl)cc(Cl)c2N)CC1	11	-2	-22	81*	11	11	110*	90*
COc1cc(C=NNC(=O)C(=Cc2ccccc2)CCO)ccc1O	.	.	.	.	4	.	.	.
COCCN1CCn2c(nc3cc(NC(=O)c4ccc(OC)cc4)ccc32)C1	4	3	-15	11	2	5	.	.
C=C1CCN(C(C(=O)NCc2ccccc2)C(C)C)S(=O)(=O)c2ccccc21 (stereo unspecified)	.	.	.	.	4	.	.	.
COc1c(F)cc2[nH]c3c(c2c1F)CCNC3=O	6	-1	-2	38*	12	30*	+	176*	PrPC confirm=6;LD9 cytotox=-5
O=C(COc1ccc2c3c(c(=O)oc2c1)CCCC3)NCc1ccccn1	8	9	-17	86*	10	-8	+	+
COc1ccc2oc(C(=O)OC(C)C(=O)N(C)c3ccccc3)c(C)c2c1 (stereo unspecified)	3	8	-3	31*	9	0	+	+
Oc1ccccc1-c1nc2c3ccccc3c3ccccc3c2[nH]1	-35	12	-17	94*	3	5	99*	90*
Cc1nn(-c2ccccc2)c2sc(C(=O)O)cc12	4	5	6	0	-6	-20	.	.
CCCc1nc(SCC(=O)Nc2nccs2)c2ccccc2n1	0	16	-5	2	12	20	.	.
c1ccc(COn2c(-c3ccccc3)nc3c2CCc2nonc2-3)cc1	4	0	-13	53*	.	-6	107*	93*
SMILES	Y pestis TopoI	GDH-TPI counter-1	PrP UTR inh	Mtb FBA inh	Mtb hypoxia rep	PrPC TRFRET	Mtb FBA inh conf	GDH-TPI counter-2	others
OCCCNc1ncnc2oc(-c3ccccc3)c(-c3ccccc3)c12	28	11	-9	89*	0	4	98*	79*
CN(C)Cc1cc(CN(C)C)c(O)c(CCc2ccccc2)n1	-1	-4	-20	1	12	-1	.	.
O=c1[nH]c2cc3c(cc2cc1CN(CCc1ccccc1)Cc1nnnn1CC1CCCO1)OCO3 (stereo unspecified)	29	26	-6	30*	3	-5	12	17*
O=C(O)c1ccccc1N(Cc1ccccc1)C(=O)CON=Cc1ccccc1	.	.	.	.	13	.	.	.
CCOC(=O)CCC(=NNC(N)=O)c1ccc(OC)c(Cl)c1	.	.	.	.	9	.	.	.
CC(C(=O)Nc1ccc(C#N)cc1)N(C)Cc1cccs1 (stereo unspecified)	8	-4	-11	77*	8	-1	50*	40*
CC1(C)C(O)CC[C@@]2(C)C1CC[C@]1(C)C2C(O)C=C2C3C[C@@](C)(CO)CC[C@]3(C)CC[C@@]21C (stereo partly specified)	.	.	.	.	0	.	.	.
CC(Oc1ccc2c3c(c(=O)oc2c1)CCCC3)C(=O)NC1CC(C)(C)NC(C)(C)C1 (stereo unspecified)	-3	-5	4	64*	12	-3	+	182*
COc1ccc(C=NNc2ncc(F)c(N3CCOCC3)n2)cc1OC	.	.	.	.	12	.	.	.
CNC(=O)c1[nH]cnc1C(=O)NC(C)C(=O)OCc1ccccc1 (stereo unspecified)	.	.	.	.	9	.	.	.
N#Cc1ccc(-c2ccc(OCC(O)CN3CCOCC3)cc2)cc1 (stereo unspecified)	-6	-5	-19	40*	8	11	4	-1

Screening data (PubChem BioAssay)
